Laboratory results from PubChem BioAssay AID651610 (Broad Institute, 2012).
In all, about 360,000 compounds went through this assay and about 3,900 (1.1%) were called active. This is one part of a sample in which actives are shown more often than they occur.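 Rule for the calls: active = mean replicate inhibition score of at least 50 and every replicate individually at or above 50; inconclusive = only one of the two criteria met; inactive = mean below 50 and not all replicates reaching 50.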

Assay: inhibitors of HIV-1 Env-driven cell-cell fusion, primary screen, HeLa-JRFL effector, CEM21 target cells, luciferase (AID 651610);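 note: 0% = plate neutral controls and 100% = maraviroc near 300 nM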
Settings: hits give high values; at 16.7 µM unless noted

Compound | inhibition
COc1ccc(C(N)c2csc(NC(=O)Nc3cccc(C(F)(F)F)c3)n2)cc1 (configuration not stated) | 18.1% [at 12.3 µM] (inactive)
CSc1nnc(NC(=O)c2nc(S(=O)(=O)Cc3ccc(C)cc3)ncc2Cl)s1 | 73.8% [at 12.3 µM] (active)
O=C(C[C@@H]1CC[C@@H]2[C@H](COC[C@H](O)CN2C(=O)c2cccnc2)O1)NC1Cc2ccccc2C1 | -0.583% (inactive)
CS(=O)(=O)N1[C@H](C#N)[C@H](c2ccc(C#CC3CCCC3)cc2)[C@H]1CO | 1.54% (inactive)
C=C1c2c(Cl)ccc(O)c2C(O)=C2C(=O)[C@]3(O)C(O)=C(C(N)=O)C(=O)[C@@H](N(C)C)[C@@H]3[C@@H](O)C12 (some centres not stated) | 9.73% [at 12.3 µM] (inactive)
Cc1ccc(S(=O)(=O)NCC[C@@H]2CC[C@H](NC(=O)c3ccccn3)[C@H](CO)O2)cc1 | -12.9% (inactive)
C[C@H]1CN([C@@H](C)CO)C(=O)c2ccccc2-c2ccccc2CO[C@@H]1CN(C)S(=O)(=O)c1ccc(C(F)(F)F)cc1 | 22.4% (inactive)
COc1ccc(NC(=O)Nc2ccc3c(c2)C(=O)N([C@H](C)CO)C[C@H](C)[C@H](CN(C)Cc2ccncc2)OCCCC[C@H](C)O3)cc1 | 58.1% (active)
C[C@H](CO)N1C[C@H](C)[C@@H](CN(C)Cc2ccc(Oc3ccccc3)cc2)Oc2ccc(NS(=O)(=O)c3ccc(F)cc3)cc2CC1=O | 6.63% (inactive)
CN1CC(c2ccccc2)C2(COc3ccccc3C2=O)C12C(=O)Nc1ccccc12 (configuration not stated) | 108% [at 12.3 µM] (active)
COc1ccc(Cl)cc1NC(=O)CN(C)C(=O)CNC(=O)C12CC3CC(CC(C3)C1)C2 | -38.6% [at 12.3 µM] (inactive)
COC(=O)[C@]12C[C@H](CC(=O)NCCCCc3ccccc3)C(=O)N(Cc3ccc4c(c3)OCO4)C1=C[C@H](C(C)(C)C)O[C@@H]2C | -19.5% [at 12.3 µM] (inactive)
CC(C)NC(=O)N(C)C[C@H]1Oc2ncc(C#CC3CCCCC3)cc2C(=O)N([C@H](C)CO)C[C@@H]1C | 5.6% (inactive)
Cc1cccc(Nc2nc(NCCO)nc(N3CCCC3)n2)c1 | -14.8% [at 12.3 µM] (inactive)
COCCNc1nc(NCc2ccc(NC(C)=O)cc2)c2sccc2n1 | -25.8% [at 12.3 µM] (inactive)
O=C(NCc1ccc2c(c1)OCO2)C12CC3CC(CC(C3)C1)C2 | 8.77% [at 12.3 µM] (inactive)
Cc1noc(C)c1-c1ccc(C(=O)NCc2ccncc2)c2occc12 | -7.55% [at 12.3 µM] (inactive)
COc1ccccc1-c1ccc2c(c1)O[C@@H](CN(C)C(=O)Nc1ccccc1)[C@H](C)CN([C@@H](C)CO)S2(=O)=O | -37.6% (inactive)
COc1ccccc1S(=O)(=O)N[C@@H]1CC[C@H](CC(=O)N2CCN(C)CC2)O[C@@H]1CO | -0.692% (inactive)
CC(C)(C)NCc1cc(Br)ccc1OC1CCCC1 | 14.4% [at 12.3 µM] (inactive)
COc1ccc(Cl)cc1NC(=O)CN(C)C(=O)CCCc1c[nH]c2ccccc12 | 75.6% [at 12.3 µM] (active)
CC(C)NC(=O)N(C)C[C@@H]1Oc2ncc(C#Cc3ccncc3)cc2C(=O)N([C@@H](C)CO)C[C@@H]1C | -8.31% (inactive)
CCS(=O)(=O)N[C@@H]1CC[C@@H](CC(=O)NCC2CC2)O[C@H]1CO | -3.04% (inactive)
C[C@@H]1CCCCO[C@H](CN(C)C)[C@H](C)CN([C@@H](C)CO)C(=O)c2cc(NS(=O)(=O)c3ccccc3)ccc2O1 | 19.2% (inactive)

Compound | inhibition
COc1ccccc1C(=O)NC(CCSC)C(=O)N1CCN(C(C)=O)CC1 (configuration not stated) | -8.21% [at 12.3 µM] (inactive)
CN(C)C=NC(=O)c1cccn1-c1ncc(C(F)(F)F)cc1Cl | 8.04% [at 12.3 µM] (inactive)
Cc1ccc(NS(=O)(=O)c2ccc(C(C)(C)C)cc2)cn1 | 3.22% [at 12.3 µM] (inactive)
CCC(=O)N(C)C[C@@H]1Oc2ncc(C3=CCCC3)cc2C(=O)N([C@H](C)CO)C[C@@H]1C | 0.169% (inactive)
Cc1cc(C)c(CN2CCN(C(=O)Cn3ccc(NC(=O)OCc4ccccc4)nc3=O)CC2)c(C)c1 | 72.2% [at 12.3 µM] (active)
Cc1ccc(OCC(=O)N2CCN(C(=O)c3cccnc3)CC2)cc1 | -3.51% [at 12.3 µM] (inactive)
O=C(CC(O)(C(F)(F)F)C(F)(F)F)Nc1ccc(Cl)c(Cl)c1 | 109% [at 12.3 µM] (active)
O=C(N[C@H]1CC[C@@H](CCNS(=O)(=O)c2cccc(Cl)c2)O[C@@H]1CO)c1ccccc1 | 12.1% (inactive)
c1ccc(-c2cnc(CN3CCN(c4ccccc4)CC3)o2)cc1 | 3.52% [at 12.3 µM] (inactive)
O=C(COc1ccccc1Cl)N1N=C(c2cccs2)CC1c1ccco1 (configuration not stated) | -7.8% [at 12.3 µM] (inactive)
Cc1cc(C(C)(C)C)oc1C(=O)N(CC(=O)NC1CCCC1)Cc1ccc(Cl)cc1 | 73.7% [at 12.3 µM] (active)
C[C@@H]1CCCCO[C@H](CN(C)C(=O)CCCN(C)C)[C@H](C)CN([C@H](C)CO)C(=O)c2cc(NC(=O)CCC(F)(F)F)ccc2O1 | 6% (inactive)
Cc1cc(O)ccc1-c1cc(C(=O)NCc2cc(C(F)(F)F)cc(C(F)(F)F)c2)[nH]n1 | 59.8% [at 12.3 µM] (active)
O=C(Nc1ccn(CCCNCc2ccc3[nH]ccc3c2)c(=O)n1)OCc1ccccc1 | 1.22% [at 12.3 µM] (inactive)
COc1ccc(CN(C)C[C@H]2Oc3c(NC(=O)C4CCCCC4)cccc3C(=O)N([C@@H](C)CO)C[C@@H]2C)cc1 | 7.57% (inactive)
CC(NCc1ccccc1OC1CCCC1)c1ccccc1 (configuration not stated) | 62.5% [at 12.3 µM] (active)
C[C@@H]1CCCCO[C@H](CN(C)Cc2ccc(C(F)(F)F)cc2)[C@H](C)CN([C@H](C)CO)C(=O)c2cc(NC(=O)Nc3ccc(F)cc3)ccc2O1 | 9.27% (inactive)
CC(C)OC(=O)c1sc2nc3c(cc2c1N)C(=O)CCC3 | -187% [at 12.3 µM] (inactive)
COc1ccc(NC(=O)N(C)C[C@@H]2Oc3ccc(NS(=O)(=O)c4ccc(C)cc4)cc3CC(=O)N([C@@H](C)CO)C[C@H]2C)cc1 | 4.71% (inactive)
COc1cc(CNC2CCCCC2)c(Br)cc1OC1CCCC1 | -65.6% [at 12.3 µM] (inactive)
C[C@@H]1CCCCO[C@H](CN(C)Cc2ccc(C(F)(F)F)cc2)[C@H](C)CN([C@@H](C)CO)C(=O)c2cc(N(C)C)ccc2O1 | 6.26% (inactive)
C[C@@H]1CN([C@H](C)CO)C(=O)c2ccccc2-c2ccccc2CO[C@H]1CN(C)S(=O)(=O)c1ccsc1 | 15.4% (inactive)
C[C@H]1CN([C@@H](C)CO)C(=O)Cc2cc(NS(=O)(=O)c3ccc(F)cc3)ccc2O[C@H]1CN(C)Cc1ccc(C(F)(F)F)cc1 | -1.59% (inactive)
Cc1cc(NC(=O)c2ccco2)c(=O)n(Cc2c(F)cccc2Cl)c1 | -1.03% [at 12.3 µM] (inactive)

Compound | inhibition
O=C(Nc1ccc(N2CCN(C(=O)c3ccccc3)CC2)c(Cl)c1)c1cccnc1 | 86.4% [at 12.3 µM] (active)
O=C(CC1C(=O)NCCN1Cc1ccc(-c2ccccc2)cc1)NCc1ccncc1 (configuration not stated) | -0.899% [at 12.3 µM] (inactive)
CN(C)CCCn1c(=O)n(Cc2ccccc2)c(=O)c2c3c(sc21)CCCCC3 | 63.7% [at 12.3 µM] (active)
CCOC(=O)[C@]12CCC=C1N(Cc1ccco1)C(=O)[C@H](CC(=O)NCc1cccc(C(F)(F)F)c1)C2 | 18.4% [at 12.3 µM] (inactive)
Cn1c(=O)c2c(nc(NCc3ccccc3)n2CC(N)=O)n(C)c1=O | -8.78% [at 12.3 µM] (inactive)
Cc1ccc2nc(-c3ccc(Br)cc3)cn2c1 | 34.5% [at 12.3 µM] (inactive)
COc1cc(CNCc2ccc(OC)c3ccccc23)cc(OC)c1OC | 99.1% [at 12.3 µM] (active)
CCc1cnc(N2[C@H](C#N)[C@H](c3ccc(C4=CCCC4)cc3)[C@@H]2CO)s1 | 1.6% (inactive)
NCC[C@@H]1CC[C@@H](NC(=O)C2CCCC2)[C@H](CO)O1 | -16.5% (inactive)
C[C@@H]1CN([C@@H](C)CO)C(=O)Cc2cc(NS(C)(=O)=O)ccc2O[C@H]1CN(C)S(=O)(=O)c1ccc(F)cc1 | -0.637% (inactive)
O=C(C[C@H]1C[C@H]2c3cc(NC(=O)Nc4ccc(C(F)(F)F)cc4)ccc3O[C@H]2[C@@H](CO)O1)NCCc1ccccc1 | 6.45% (inactive)
COc1ccc(-c2nnc(SCC(=O)c3ccc4c(c3)OCCO4)o2)cc1 | 22.9% [at 12.3 µM] (inactive)
CC[C@@]12C(=O)N(c3ccccc3)C(=O)N1[C@H](c1ccc(Br)cc1)[C@@H]1C(=O)N(C(C)(C)C)C(=O)[C@@H]12 | 59.8% [at 12.3 µM] (active)
Cc1ccc(Cc2c(-c3ccc(C)cc3)nc3c4ccccc4ccn23)cc1 | 14.4% [at 12.3 µM] (inactive)
Cc1ccc(S(=O)(=O)N(C)C[C@@H]2Oc3ncc(-c4cc5ccccc5o4)cc3C(=O)N([C@H](C)CO)C[C@@H]2C)cc1 | 73% (active)
CCOC(=O)C1=CC[C@@H](c2ccccc2)N(S(=O)(=O)c2ccc(C)cc2)[C@H]1c1ccc(CC)cc1 | 44.3% [at 12.3 µM] (inactive)
CC(=O)Nc1ccc(NS(=O)(=O)c2ccc3c(c2)NC(=O)CC(=O)N3)cc1 | -3.1% [at 12.3 µM] (inactive)
CNS(=O)(=O)c1cccc(C(=O)NC2CCCc3ccccc32)c1 (configuration not stated) | 15.1% [at 12.3 µM] (inactive)
O=C1c2cccnc2C(Nc2ccc(S(=O)(=O)N3CCCCCC3)cc2)N1Cc1ccccc1 (configuration not stated) | 75.5% [at 12.3 µM] (active)
C[C@@H]1CCCCO[C@@H](CN(C)S(=O)(=O)c2ccc(F)cc2)[C@@H](C)CN([C@@H](C)CO)C(=O)c2cc(NC(=O)Nc3ccc(F)cc3)ccc2O1 | -9.74% (inactive)
Cc1ccc(Cc2c(-c3ccc(Cl)cc3)nc3c4ccccc4ccn23)cc1 | 0.563% [at 12.3 µM] (inactive)
C[C@@H]1CN([C@H](C)CO)C(=O)c2cccc(NS(=O)(=O)c3ccc(Cl)cc3)c2O[C@@H]1CN(C)Cc1ccc(Cl)c(Cl)c1 | 74.9% (active)
CC(C)CC#Cc1ccc2c(c1)O[C@H](CN(C)Cc1ccncc1)[C@H](C)CN([C@H](C)CO)S2(=O)=O | 12.7% (inactive)
Fc1ccc(-n2c(Cc3ccccc3)nnc2SCc2nc(-c3ccc(Cl)cc3)no2)cc1 | 79.7% [at 12.3 µM] (active)
